# Source: publication PMC10668032, “Altered binding affinity of SIX1-Q177R correlates with enhanced WNT5A and WNT pathway effector expression in Wilms tumor”
# Over roughly 33,000 sequences, “e-score” has its median near -0.05; the highest 2% begin near 0.38. The full list was thinned out, with the highest values kept by preference.
# Molecular target: T1, SIX1-Q177R homeodomain (human, UniProt Q15475 108-198, Q177R)
# T1 sequence: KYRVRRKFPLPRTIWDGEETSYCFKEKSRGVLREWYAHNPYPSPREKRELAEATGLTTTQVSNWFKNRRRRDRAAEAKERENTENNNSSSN
# Test: universal protein binding microarray; Universal all-10-mer PBM (8x60K, AMADID 030236), 300 nM GST-tagged protein, Alexa Fluor 488 anti-GST; buffer, salt, pH and temperature not stated (as in Berger); high values mean tight binding
# Details: protein: ivt; tags: N-terminal GST; dsDNA, one strand shown
# How it was run: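 Binding was expressed as 8-mer E-scores calculated with the Universal PBM Analysis Suite. The GST-tagged homeodomains, made by in vitro transcription/translation, were applied in duplicate at 300 nM final concentration to universal 'all 10-mer' protein binding microarrays (8×60K format).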
row,Sequence,binding signal
1,ACCTGGGG,0.21 ± 0.0103 E-score
2,CGGATCAG,0.174 ± 0.00822 E-score
3,CCAGTGTC,0.431 ± 0.00754 E-score
4,ATACCTCC,0.231 ± 0.0309 E-score
5,AATGACAC,0.464 ± 0.0115 E-score
6,CCCGAACA,0.1699 ± 0.00103 E-score
7,ACCCCTTG,0.237 ± 0.00827 E-score
8,AAGAGGTG,0.368 ± 0.00802 E-score
9,CTGGTATC,0.274 ± 0.0156 E-score
10,AACACCTG,0.44457 ± 0.000354 E-score
11,CCCCATGA,0.151 ± 0.00929 E-score
12,ACTATGTG,0.17 ± 0.0249 E-score
13,GCTATACC,0.169 ± 0.0037 E-score
14,CTACTCCA,0.242 ± 0.00788 E-score
15,AGTGTTTA,0.296 ± 0.0461 E-score
16,CACCATCC,0.252 ± 0.00467 E-score
17,AGACCCTA,0.195 ± 0.0142 E-score
18,GATCCCGC,0.185 ± 0.0357 E-score
19,AGGAACAC,0.394 ± 0.0134 E-score
20,CGTTGGTA,0.151 ± 0.00584 E-score
21,ACCCCATC,0.245 ± 0.00929 E-score
22,CAGGAACA,0.259 ± 0.00612 E-score

row,Sequence,binding signal
1,ACGTGTTC,0.3144 ± 0.00304 E-score
2,CCTACGCA,0.17 ± 0.0129 E-score
3,ACACTGAG,0.354 ± 0.00682 E-score
4,ATGTGTAC,0.23 ± 0.0242 E-score
5,CAGTGTAA,0.42 ± 0.0273 E-score
6,CACGAGTA,0.167 ± 0.0394 E-score
7,CACGAGTG,0.317 ± 0.0328 E-score
8,ACTCCATG,0.212 ± 0.0247 E-score
9,GCGGTGTA,0.4849 ± 0.00132 E-score
10,ATTTTACA,0.19 ± 0.0629 E-score
11,CGGGAACA,0.157 ± 0.0155 E-score
12,GGAACACC,0.4735 ± 0.00301 E-score
13,CATAACAC,0.426 ± 0.00624 E-score
14,CACACGTG,0.362 ± 0.00543 E-score
15,AAACACCT,0.419 ± 0.00791 E-score
16,ACCTCAAC,0.27 ± 0.0213 E-score
17,AAGGTATC,0.251 ± 0.0701 E-score
18,ATTCCGTG,0.2 ± 0.0598 E-score
19,CGTGTCCC,0.398 ± 0.0161 E-score
20,AAAGTGTA,0.36 ± 0.0454 E-score
21,GAATACCC,0.159 ± 0.00629 E-score
22,CACGTGTA,0.4 ± 0.0127 E-score

row,Sequence,binding signal
1,ACGTGTCT,0.337 ± 0.00126 E-score
2,AAGGGTGT,0.4645 ± 0.00313 E-score
3,ACCACTAC,0.178 ± 0.00318 E-score
4,CAGTATCA,0.2 ± 0.0287 E-score
5,CCAATTTA,0.238 ± 0.0221 E-score
6,ACTTCGTG,0.238 ± 0.000686 E-score
7,AACACCAT,0.457 ± 0.0053 E-score
8,AAGTGTAG,0.37 ± 0.0123 E-score
9,GGTATCAA,0.325 ± 0.0148 E-score
10,CGTGATCC,0.195 ± 0.0306 E-score
11,GATACTGC,0.158 ± 0.0138 E-score
12,ATTACCCC,0.294 ± 0.00817 E-score
13,CTCACACC,0.393 ± 0.0106 E-score
14,GTGTGCGA,0.173 ± 0.0312 E-score
15,GTGTCAAA,0.4527 ± 0.00139 E-score
16,AACGGGGT,0.205 ± 0.0313 E-score
17,CACAGGAG,0.168 ± 0.00689 E-score
18,CCCAATAC,0.17 ± 0.00354 E-score
19,CACCACAC,0.426 ± 0.00815 E-score
20,ACCTCTAC,0.151 ± 0.00402 E-score
21,GACACCCA,0.479 ± 0.00732 E-score
22,ACTTCTAC,0.182 ± 0.0104 E-score

row,Sequence,binding signal
1,CATCAGCG,0.153 ± 0.0322 E-score
2,CACCATGG,0.343 ± 0.0218 E-score
3,CGCCCAGC,0.161 ± 0.0486 E-score
4,CCATGGAA,0.156 ± 0.015 E-score
5,CTTAACAC,0.435 ± 0.00897 E-score
6,GTAGACAC,0.409 ± 0.0281 E-score
7,ACACGACG,0.368 ± 0.0133 E-score
8,CCTGACAC,0.452 ± 0.00834 E-score
9,AGTGTACG,0.407 ± 0.00139 E-score
10,TGGAAACA,0.223 ± 0.0152 E-score
11,ACGCACGA,0.277 ± 0.005 E-score
12,AACACATA,0.17 ± 0.0243 E-score
13,CTAACACC,0.478 ± 0.00653 E-score
14,CACCCGCC,0.339 ± 0.0104 E-score
15,ACCCTGAG,0.245 ± 0.0251 E-score
16,CACTAGGG,0.201 ± 0.0297 E-score
17,AGGCGGGG,0.159 ± 0.0183 E-score
18,AAGGGAGT,0.181 ± 0.0594 E-score
19,GGGAGTTA,0.2077 ± 0.00099 E-score
20,ACTGACAC,0.4777 ± 0.00257 E-score
